Assay results as given in the supplement of paper PMC11001985.

Biological target: HSP90AA1 (UniProt P07900)
Test: lysine labeling ratio R10:1 (500 µM / 50 µM probe), SILAC-ABPP in living cells; higher = lower intrinsic lysine reactivity toward the probe, active = 2 or less
Details: HeLa, probe concentrations 500 vs 50 µM
Procedure: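 Living HeLa cells (SILAC light/heavy) in PBS at room temperature were labeled with 50 µM versus 500 µM of the lysine-reactive, reductant-cleavable probe OPA-S-S-alkyne (SILAC labeling time not stated). Probe-modified peptides were CuAAC-biotinylated, captured on neutravidin and eluted with DTT/IAA, then quantified by LC-MS/MS. R = median peptide ratio per lysine (500/50 µM), combined over 3 forward and 3 reverse SILAC replicates. Ratios are capped at 20; R < 2 = hyper-reactive.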

Measured: lysine labeling ratio R10:1

C#CCNC(=O)CCSSCCC(=O)NCCc1ccc(C=O)c(C=O)c1
inactive: lysine site: K58 3.2 | lysine site: K84 4.81 | lysine site: K458 2.96 | lysine site: K585 6.47 | lysine site: K632 5.33
active: lysine site: K457 0.935
